Records with an inconclusive call do not appear. A number with no mark means an inactive call. Active and inactive are the calls of the source. Calls follow the shape of the full dose curve.
Assay: Natriuretic polypeptide receptor (hNpr1) antagonism - Pilot counterscreen GloSensor control cell line (AID 1347045)
Settings: HEK293 cGMP GloSensor cells, SNP-stimulated luminescence, 20 min; series mostly up to 38.3 µM; activity change, negative = inhibition: at the top concentration
Description: F. Fan, B. F. Binkowski, B. L. Butler, P. F. Stecha, M. K. Lewis, K. V. Wood, Novel genetically encoded biosensors using firefly luciferase. ACS Chem Biol 3, 346-351 (2008).
PROTOCOL TABLE (as described by Inglese J, Shamu CE and Guy RK. 2007)
SEQUENCE No. (e.g., 1, 2, 3, etc.); […] (e.g., Cells, Incubation, Reagent, etc.); VALUE and DESCRIPTION.
1. Cells. Seed 1500 HEK293 cGMP-sensor cells per well in 4uL into Greiner 1536-well white/solid bottom high base, TC plates.
2. Incubation. Incubate plated cells at 37C in 5% CO2, 95% RH overnight.
3. Reagent. Add 1uL per well GloSensor reagent from Promega (2% final concentration) or CO2 independent media vehicle control to respective columns of Greiner 1536-well plates.
4. Incubation. Incubate plated cells at room temperature for 2 h, protect from light.
5. Compounds. Library compounds and DMSO vehicle control added at 23nL per well, transferred by Pin Tool.
6. Incubation. Incubate plated cells for 30 min. at room temperature, protect from light.
7. Detector. GloSensor baseline pre-read luminescence measured using CCD-based camera (Viewlux).
8. Compound. Add 1uL of sodium nitroprusside (SNP) to 50 uM final concentration to stimulate soluble guanylyl cyclase (GC) or CO2 independent media as vehicle control.
9. Incubation. Incubate treated cells at room temperature for 20 min., protect from light.
10. Detector. GloSensor post-SNP luminescence measured using CCD-based camera (Viewlux).
NOTES (numbers refer to Sequence numbers above; values are from representative experiments)
1. HEK293 cells expressing GIP/pGS-40F were grown to 85-95% confluence (48-72 h) in T175 culture flasks (CO2 independent media supplemented with 10% FBS, 1% Pen/Strep antibiotics, and 1 ug/mL puromycin). Trypsinize and harvest cells from T175 culture flasks and filter through 40 um cell strainer. Cells counted with Invitrogen Countess (30,000,000 - 50,000,000 cells/flask).
2. Cells incubated for 24 h. at 37C in 95% RH incubator with metal lid having gas-exchange holes.
3. Prepare GloSensor Reagent (Promega): Reconstitute GloSensor luciferase substrate by adding 8.2mL Hepes buffer to 250mg substrate, mix well, protect from light and stored at -80C. Prepare a fresh 12% GloSensor solution in CO2 independent supplemented plating media (see above). Mix well and store at ambient temperature, protected from light. 1uL 12% GloSensor Luciferase Reagent added (2% final concentration) to respective columns of 9 x 1536-well Greiner plate with BioRaptr, 1uL CO2 independent plating media added to respective columns as vehicle control with BioRaptr.
4. Cells incubated for 2 h. at ambient temperature, protected from light with metal lid having gas-exchange holes.
5. 23nL of LOPAC128 library compounds (7 plates) or DMSO vehicle control transferred to 9 Greiner white/solid bottom high base, TC plates in 7 interplate 1:5 titrations (see Yasgar, A. et al. 2008) with Pintool. Two of the 9 plates are DMSO-only in compound field at beginning and end of compound library-treated plates.
6. Cells incubated for 30-50 min. at ambient temperature protected from light with metal lid having gas-exchange holes.
7. Read GloSensor + Antagonist/Compound baseline Luminescence on the ViewLux [Exposure, 30 s; Gain, High; Speed, Slow; Binning, 2X]
8. SNP solution prepared at 500 mM (in H2O) stock concentration. From this a working dilution was prepared at 300 uM in CO2 Independent media. 1uL of 300 uM SNP (50 uM final concentration) or CO2 Independent media vehicle control dispensed into respective columns of 9 x Greiner 1536-well white/solid bottom, tissue culture plates with BioRaptr.
9. Cells incubated for 20 min. at ambient temperature, protected from light with metal lid having gas-exchange holes.
10. Read final luminescence on the ViewLux. [Exposure, 30 s; Gain, High; Speed, Slow; Binning, 2X.]
[…]
% is scaled to controls: 0 for no effect and ±100 for the full control effect; potency is read from the fitted curve at half-maximal effect.

For `c1ccc(CCCN2CCN(CCOC(c3ccccc3)c3ccccc3)CC2)cc1`, the Potency was 26.1 µM (active).
For `CCCN1CCO[C@@H]2c3cc(O)ccc3OC[C@H]21`, the Potency was “inactive”.
With `COc1ccc2c(c[n+](C)c3c4cc5c(cc4ccc23)OCO5)c1OC` the Potency was 13.1 µM (active).
In the case of `CN[C@@H]1C[C@@H](c2ccc(Cl)c(Cl)c2)c2ccccc21`, the Potency was 26.1 µM (active).

Point of comparison: `NCCc1c[nH]c2ccccc12`, “activity change, negative = inhibition” value -0.06%. Against it:
- COc1cc(C(O)CN)ccc1O (stereo not given) — higher, 0.538%
- Clc1cnc(Oc2ccc(Oc3ncc(Cl)cc3Cl)cc2)c(Cl)c1 — lower, -6.21%
- Oc1ccc2c3c1O[C@H]1c4[nH]c5c(c4C[C@@]4(O)[C@@H](C2)N(CC2CC2)CC[C@]314)C[C@@]1(O)[C@H]2Cc3ccc(O)c4c3[C@@]1(CCN2CC1CC1)[C@H]5O4 — lower, -0.949%
- COC(=O)[C@@H](N)CCCN=C(N)N[N+](=O)[O-] — higher, 5.54%
- CS(=N)(=O)CC[C@H](N)C(=O)O (stereo not given in full) — higher, 4.24%
- C[C@]12N[C@H](Cc3ccccc31)c1ccccc12 — lower, -5.99%
- C#CCOC(=O)C1=CCCN(C)C1 — higher, 5.38%
- O=C(O)[C@@H]1CCN1 — lower, -0.975%
- O=C(N[C@H]1CN2CCC1CC2)c1ccc(Cl)cc1 — higher, 1.18%
- O=C(O)CC[N+](=O)[O-] — higher, 8.89%
- CC(C)Oc1cccnc1N(C)C1CCN(Cc2ccccc2)CC1 — higher, 14.7%
- NC(CP(=O)(O)O)C(=O)O (stereo not given) — higher, 1.27%
- Cn1cnc(CCN)c1 — lower, -1.54%
- NC(CCP(=O)(O)O)C(=O)O (stereo not given) — lower, -1.83%
- CC(=O)NCCc1c[nH]c2ccccc12 — lower, -2.66%
- NCc1cc(=O)[nH]o1 — higher, 3.58%
- CCCN(CCC)[C@@H]1CCc2ccc(O)cc2C1 — lower, -0.236%
- CC1=NN=C(c2ccc(N)cc2)c2cc3c(cc2C1)OCO3 — lower, -0.433%
- O=C(O)Cc1cnc[nH]1 — higher, 12%
- C=CCN1CC[C@]23CCCCC2[C@H]1Cc1ccc(O)cc13 (stereo not given in full) — higher, 2.08%
- NC1CCc2cc(O)c(O)cc2C1 (stereo not given) — lower, -10.3%
- NC(=O)CN1CC(O)CC1=O (stereo not given) — higher, 14.1%
- NC(N)=NOCCC(N)C(=O)O (stereo not given) — higher, 9.7%
- C[C@@H]1O[C@H](C[N+](C)(C)C)C[C@H]1O — lower, -0.919%
- CNCCc1ccc(O)c(O)c1 — higher, 2.04%
- c1ccc2sc(C3(N4CCCCC4)CCCCC3)cc2c1 — lower, -2.23%
- C[C@]12CCC3C(CC[C@H]4C[C@H](O)CC[C@]34C)C1CC[C@@H]2C(=O)CO (stereo not given in full) — lower, -6.42%
- C[N+]1(C)C2CCC1CC(OC(=O)C(CO)c1ccccc1)C2 (stereo not given) — lower, -4.05%
- NCCc1c[nH]c2ccc(O)cc12 — higher, 0.669%
- CCCN(CCC)C1CCc2ccc(O)cc2C1 (stereo not given) — higher, 5.81%
- NC(=NCCC[C@H](N)C(=O)O)N[N+](=O)[O-] — lower, -0.356%
- CC[C@@H](C(N)=O)N1CCCC1=O — higher, 4.98%
- Cc1nccc2c1[nH]c1ccccc12 — higher, 4.77%
- NC1CC1c1ccccc1 (stereo not given) — lower, -2.06%
- C[C@@H](N)Cc1cnc[nH]1 — higher, 7.89%

Reference: PubChem BioAssay (NCATS)
